# Targets with a hit are over-represented here; the source holds about 7,900 in all. About 0.6% of all pairs of compound and target were hits. Values without a mark were called inactive.
# Columns and labels:
# Test in all cases: log2 fold change, soluble protein after heating vs DMSO (PISA); higher = thermal stabilisation; K562 cells, 10 uM, 30 min; active = over 0.2 and 3.5 SD of the protein, either way, in both replicates (recomputed)
# [1] = compound: CC1=C(C=C(C=C1)NC(=O)C2=CC(=CC=C2)C(C)(C)C#N)NC3=CC4=C(C=C3)N=CN(C4=O)C
# How it was run: (§1)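 Quantification of soluble protein used TMTpro 16plex LC-MS/MS, with channel sums equalised. Samples were the supernatant after 21,000xg for 90 min of pooled aliquots from K562 cells (2×10^6 cells/mL) treated with 10 μM compound for 30 min, heated for 3 min over 48°C-58°C, and extracted in PBS with 0.5% NP-40 at 4°C. Values, from duplicates, describe thermal stability against control samples on a log2 fold-change scale.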
# [2] = compound: CC1=C(C=C(C=C1)NC(=O)C2=CC(=CC=C2)N(C)C)NC(=O)C3=CC=C(C=C3)O
# How it was run: as §1
# [3] = compound: CC1=CC=C(C=C1)SC2=C3C=C(SC3=CN=C2)C(=O)N
# How it was run: as §1
# [4] = compound: CC1=NC(=CC=C1)C2=C(N=C(N2)C(C)(C)C)C3=CC4=NC=CN=C4C=C3
# How it was run: as §1
# [5] = compound: CCCCN(Cc1ccc(C(=O)NO)cc1)C(=O)Nc1ccccc1 [Nexturastat A]
# How it was run: as §1
# [6] = compound: CCCS(=O)(=O)Nc1ccc(F)c(C(=O)c2c[nH]c3ncc(-c4ccc(Cl)cc4)cc23)c1F [vemurafenib]
# How it was run: as §1
# [7] = compound: CCCS(=O)(=O)Nc1ccc(F)c(C(=O)c2c[nH]c3ncc(Cl)cc23)c1F
# How it was run: as §1
# [8] = compound: CCCc1cc(C)[nH]c(=O)c1CNC(=O)c1cc(-c2ccnc(N3CCN(C)CC3)c2)cc2c1cnn2C(C)C
# How it was run: as §1
# [9] = compound: CCN(CC)Cc1ccc2cc(COC(=O)Nc3ccc(C(=O)NO)cc3)ccc2c1 [givinostat]
# How it was run: as §1
# [10] = compound: CCN(CCCOc1ccc2c(Nc3cc(CC(=O)Nc4cccc(F)c4)[nH]n3)ncnc2c1)CCOP(=O)(O)O [barasertib]
# How it was run: as §1
# UniProt Q12905, sequence (Q12905 whole entry, looked up): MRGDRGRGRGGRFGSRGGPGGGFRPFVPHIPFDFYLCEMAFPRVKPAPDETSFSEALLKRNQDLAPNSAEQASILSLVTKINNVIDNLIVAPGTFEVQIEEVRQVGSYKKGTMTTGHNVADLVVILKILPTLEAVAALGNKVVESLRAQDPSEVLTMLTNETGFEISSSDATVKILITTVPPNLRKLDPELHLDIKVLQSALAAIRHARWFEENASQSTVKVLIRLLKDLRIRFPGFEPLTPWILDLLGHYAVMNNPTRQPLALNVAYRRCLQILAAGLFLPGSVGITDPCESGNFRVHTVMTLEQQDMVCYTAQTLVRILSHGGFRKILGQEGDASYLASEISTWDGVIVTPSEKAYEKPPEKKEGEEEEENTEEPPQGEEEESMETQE
# UniProt Q9Y383, sequence (Q9Y383 whole entry, looked up): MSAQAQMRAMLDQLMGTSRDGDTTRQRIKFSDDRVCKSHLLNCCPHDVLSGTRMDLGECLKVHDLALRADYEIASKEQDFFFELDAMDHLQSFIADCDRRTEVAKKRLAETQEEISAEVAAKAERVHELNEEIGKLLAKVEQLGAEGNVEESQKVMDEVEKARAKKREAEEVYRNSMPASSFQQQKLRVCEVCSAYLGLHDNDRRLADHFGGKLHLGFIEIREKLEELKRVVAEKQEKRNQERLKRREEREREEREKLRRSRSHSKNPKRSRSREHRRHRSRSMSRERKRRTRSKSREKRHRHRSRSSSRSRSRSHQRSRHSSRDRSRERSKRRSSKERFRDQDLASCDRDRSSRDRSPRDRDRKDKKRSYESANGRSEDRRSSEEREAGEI
# UniProt Q96P70, sequence (Q96P70 whole entry, looked up): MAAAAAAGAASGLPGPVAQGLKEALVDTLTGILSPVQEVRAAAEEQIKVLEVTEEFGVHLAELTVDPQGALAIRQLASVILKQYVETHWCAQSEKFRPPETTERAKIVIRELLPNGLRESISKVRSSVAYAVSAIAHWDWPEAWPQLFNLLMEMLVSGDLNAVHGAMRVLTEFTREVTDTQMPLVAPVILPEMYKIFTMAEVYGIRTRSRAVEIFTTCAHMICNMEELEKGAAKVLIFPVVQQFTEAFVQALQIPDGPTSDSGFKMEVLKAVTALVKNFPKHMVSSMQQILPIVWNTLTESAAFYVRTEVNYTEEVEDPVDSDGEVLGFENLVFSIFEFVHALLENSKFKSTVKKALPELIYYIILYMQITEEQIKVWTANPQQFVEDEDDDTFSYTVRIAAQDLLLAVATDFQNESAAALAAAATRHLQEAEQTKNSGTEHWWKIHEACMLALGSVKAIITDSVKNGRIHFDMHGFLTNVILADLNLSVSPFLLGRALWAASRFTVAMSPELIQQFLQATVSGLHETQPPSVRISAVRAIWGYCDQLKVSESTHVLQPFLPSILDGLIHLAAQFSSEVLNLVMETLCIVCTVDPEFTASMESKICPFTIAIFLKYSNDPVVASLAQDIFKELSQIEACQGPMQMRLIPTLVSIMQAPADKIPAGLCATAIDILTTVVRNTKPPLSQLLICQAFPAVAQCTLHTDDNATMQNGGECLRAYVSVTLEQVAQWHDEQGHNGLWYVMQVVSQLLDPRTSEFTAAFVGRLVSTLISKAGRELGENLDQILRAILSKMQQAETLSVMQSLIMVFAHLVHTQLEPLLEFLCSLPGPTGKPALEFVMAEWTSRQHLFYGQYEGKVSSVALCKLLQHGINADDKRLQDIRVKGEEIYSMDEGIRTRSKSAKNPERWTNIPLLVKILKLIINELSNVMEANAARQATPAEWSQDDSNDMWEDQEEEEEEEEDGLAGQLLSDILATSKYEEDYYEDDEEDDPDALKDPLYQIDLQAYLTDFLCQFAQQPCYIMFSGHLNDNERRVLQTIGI
# UniProt A8MWY0, sequence (A8MWY0 whole entry, looked up): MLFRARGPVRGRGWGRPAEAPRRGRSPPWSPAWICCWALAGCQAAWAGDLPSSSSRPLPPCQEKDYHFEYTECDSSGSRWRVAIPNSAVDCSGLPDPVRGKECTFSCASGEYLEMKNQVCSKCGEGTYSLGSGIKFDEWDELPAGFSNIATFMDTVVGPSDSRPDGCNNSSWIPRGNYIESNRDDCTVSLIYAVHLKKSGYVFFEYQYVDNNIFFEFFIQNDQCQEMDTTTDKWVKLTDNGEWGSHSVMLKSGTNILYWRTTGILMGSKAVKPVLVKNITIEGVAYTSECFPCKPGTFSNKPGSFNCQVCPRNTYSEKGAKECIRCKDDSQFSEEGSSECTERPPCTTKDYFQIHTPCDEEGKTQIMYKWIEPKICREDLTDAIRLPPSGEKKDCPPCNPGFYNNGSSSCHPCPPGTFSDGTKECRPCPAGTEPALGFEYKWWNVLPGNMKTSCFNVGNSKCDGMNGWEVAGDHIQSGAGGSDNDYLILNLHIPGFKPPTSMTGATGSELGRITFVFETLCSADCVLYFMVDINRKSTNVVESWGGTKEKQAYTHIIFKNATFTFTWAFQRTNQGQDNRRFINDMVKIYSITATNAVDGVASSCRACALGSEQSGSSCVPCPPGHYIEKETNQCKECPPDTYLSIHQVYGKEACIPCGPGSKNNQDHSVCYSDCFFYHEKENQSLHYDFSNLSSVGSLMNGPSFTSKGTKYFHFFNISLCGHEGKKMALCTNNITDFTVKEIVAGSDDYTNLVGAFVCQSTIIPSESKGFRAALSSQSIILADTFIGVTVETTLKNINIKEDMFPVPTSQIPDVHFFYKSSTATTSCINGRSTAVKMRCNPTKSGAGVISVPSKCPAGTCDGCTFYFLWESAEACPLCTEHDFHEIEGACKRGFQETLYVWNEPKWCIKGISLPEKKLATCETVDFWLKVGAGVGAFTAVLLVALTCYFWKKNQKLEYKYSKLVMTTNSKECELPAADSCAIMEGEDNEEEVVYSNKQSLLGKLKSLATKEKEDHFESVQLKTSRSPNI
# UniProt Q7LBC6, sequence (Q7LBC6 whole entry, looked up): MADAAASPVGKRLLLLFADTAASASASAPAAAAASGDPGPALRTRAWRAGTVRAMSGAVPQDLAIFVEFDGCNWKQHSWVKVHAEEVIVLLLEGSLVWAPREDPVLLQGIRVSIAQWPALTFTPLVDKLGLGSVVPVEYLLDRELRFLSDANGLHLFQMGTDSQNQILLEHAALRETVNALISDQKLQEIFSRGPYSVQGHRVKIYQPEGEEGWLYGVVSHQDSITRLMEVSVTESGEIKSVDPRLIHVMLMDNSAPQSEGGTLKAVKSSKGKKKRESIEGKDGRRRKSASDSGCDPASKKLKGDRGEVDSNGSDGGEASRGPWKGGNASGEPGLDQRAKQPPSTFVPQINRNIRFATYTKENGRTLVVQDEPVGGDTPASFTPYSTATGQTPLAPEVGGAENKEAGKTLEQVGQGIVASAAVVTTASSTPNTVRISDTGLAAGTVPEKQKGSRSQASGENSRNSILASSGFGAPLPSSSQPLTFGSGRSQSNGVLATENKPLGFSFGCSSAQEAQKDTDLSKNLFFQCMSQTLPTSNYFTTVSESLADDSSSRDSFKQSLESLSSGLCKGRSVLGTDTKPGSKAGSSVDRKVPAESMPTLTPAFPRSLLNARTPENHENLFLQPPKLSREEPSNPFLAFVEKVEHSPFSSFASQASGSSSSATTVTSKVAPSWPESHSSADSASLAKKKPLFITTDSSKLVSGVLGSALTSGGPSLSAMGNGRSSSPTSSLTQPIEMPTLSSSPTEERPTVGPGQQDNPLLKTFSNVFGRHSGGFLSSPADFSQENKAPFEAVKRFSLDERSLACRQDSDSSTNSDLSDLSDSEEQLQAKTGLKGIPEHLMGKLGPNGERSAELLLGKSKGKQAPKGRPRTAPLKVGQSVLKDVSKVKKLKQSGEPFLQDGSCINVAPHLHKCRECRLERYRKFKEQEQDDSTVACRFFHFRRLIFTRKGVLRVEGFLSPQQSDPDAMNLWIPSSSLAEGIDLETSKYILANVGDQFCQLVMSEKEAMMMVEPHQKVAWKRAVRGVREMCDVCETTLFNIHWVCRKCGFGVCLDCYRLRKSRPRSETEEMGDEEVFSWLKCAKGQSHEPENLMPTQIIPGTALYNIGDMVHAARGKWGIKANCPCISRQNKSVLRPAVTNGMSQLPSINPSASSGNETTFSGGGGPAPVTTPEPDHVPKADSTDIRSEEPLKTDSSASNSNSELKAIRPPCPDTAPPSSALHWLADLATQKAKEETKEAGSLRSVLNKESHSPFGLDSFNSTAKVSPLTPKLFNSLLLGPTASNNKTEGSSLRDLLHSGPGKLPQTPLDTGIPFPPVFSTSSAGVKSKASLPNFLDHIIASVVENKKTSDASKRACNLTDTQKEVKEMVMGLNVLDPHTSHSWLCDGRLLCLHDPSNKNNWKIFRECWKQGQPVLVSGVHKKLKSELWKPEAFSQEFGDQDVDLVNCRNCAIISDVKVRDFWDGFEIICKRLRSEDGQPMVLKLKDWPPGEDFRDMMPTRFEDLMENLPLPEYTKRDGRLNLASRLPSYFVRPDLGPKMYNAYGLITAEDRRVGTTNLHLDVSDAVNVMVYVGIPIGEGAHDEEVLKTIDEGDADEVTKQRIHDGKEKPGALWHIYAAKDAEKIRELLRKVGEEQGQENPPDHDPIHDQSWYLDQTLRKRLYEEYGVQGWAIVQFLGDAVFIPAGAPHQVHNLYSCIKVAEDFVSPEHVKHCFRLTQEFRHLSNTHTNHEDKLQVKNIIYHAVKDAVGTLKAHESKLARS
# UniProt Q9H6V9, sequence (Q9H6V9 whole entry, looked up): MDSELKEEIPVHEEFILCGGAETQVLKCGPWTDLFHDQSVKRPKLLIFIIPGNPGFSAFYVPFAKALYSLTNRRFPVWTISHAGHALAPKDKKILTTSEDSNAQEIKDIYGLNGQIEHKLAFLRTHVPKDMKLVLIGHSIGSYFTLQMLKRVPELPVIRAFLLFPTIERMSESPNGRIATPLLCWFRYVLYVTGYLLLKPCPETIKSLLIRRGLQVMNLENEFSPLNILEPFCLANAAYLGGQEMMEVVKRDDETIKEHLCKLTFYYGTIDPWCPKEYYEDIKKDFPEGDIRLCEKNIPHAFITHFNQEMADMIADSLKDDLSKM
Target,log2 fold change [1],log2 fold change [2],log2 fold change [3],log2 fold change [4],log2 fold change [5],log2 fold change [6],log2 fold change [7],log2 fold change [8],log2 fold change [9],log2 fold change [10]
ILF2 (UniProt Q12905),0.036,-0.032,-0.031,-0.041,0.084,0.028,-0.042,0.032,-0.02,-0.119
INPP1 (UniProt P49441),0.039,0.016,0.054,0.052,0.061,0.031,-0.071,0.079,-0.032,-0.03
KIAA1324L (UniProt A8MWY0),-0.065,-0.022,0.028,0.002,0.045,0.002,-0.048,0.05,0.032,0.002
IPO9 (UniProt Q96P70),0.029,0.033,0,-0.001,-0.075,0.079,0.075,-0.022,-0.018,0.025
LTN1 isoform 3 (UniProt O94822),-0.013,-0.031,-0.008,-0.006,0.104,0.039,0.058,0.017,0.065,0.042
LUC7L2 (UniProt Q9Y383),0.016,-0.011,0.006,0.089,-0.036,0.012,0.047,0.015,-0.01,0
MAP2K7 isoform 4 (UniProt O14733),-0.068,0.003,-0.008,0.009,-0.031,-0.01,0.009,-0.026,-0.019,0.016
IMMP1L (UniProt Q96LU5),0.003,0.067,0.008,-0.029,-0.085,-0.055,-0.031,0.273,-0.048,-0.024
MIER1 isoform 12 (UniProt Q8N108),0.003,0.016,0.002,0.012,0.306 (active),-0.006,0.008,-0.013,0.31 (active),0.01
MAPKAPK2 (UniProt P49137),0.077,0.082,-0.008,0.019,-0.047,0.074,0.045,0.038,0.026,-0.001
LSS (UniProt P48449),-0.032,-0.122,-0.071,0.054,0.012,0.03,0.073,0,0.766 (active),0.382
LMNB1 (UniProt P20700),-0.019,0.027,-0.046,-0.012,-0.045,0.1,0.065,-0.029,0.002,0.021
KDM3B (UniProt Q7LBC6),0.024,-0.041,-0.032,0.037,-0.045,0.049,0.031,0.041,-0.001,0.082
LDAH isoform 2 (UniProt Q9H6V9),-0.026,-0.008,0,-0.024,0.032,0.044,0.024,-0.04,0.059,0.031
KCTD2 (UniProt Q14681),-0.421,0.087,-0.343,-0.084,0.072,-0.164,-0.468,-0.163,0.078,0.018

# From the supplement of paper PMC10849652
